Several values for one entry are separate records, joined by “and”; a condition that tells them apart may be missing. Equal entries are not always repeated. About 2,000 (36%) of roughly 5,500 compounds were called active. Roughly 18% stayed inconclusive and do not appear here. Rule as the data show it: active = normalized growth mostly below about 0.91 (no sharp cut-off); inconclusive = no clear call, values can overlap the other calls; inactive = mostly above about 0.92. The list shows a part of the results.
Test: chemical genetic growth profiling, strain panel (AID 1159580);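 also: tested at 20 µM; growth read once vehicle control cultures reached saturation at 30 °C; 1 = growth at the plate median or of vehicle wells; lower values mean less growth of the strain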
Conditions: S. cerevisiae deletion strains, growth OD

Measured: normalized growth

O=C(/C=C/c1ccc(O)c(O)c1)O[C@@H]1C[C@](O)(C(=O)O)C[C@@H](O)[C@H]1O
inactive: locus YAL021C, strain ccr4, hits give low values 1.05 | locus YAL026C, strain drs2, hits give low values 0.979 | locus YAL030W, strain snc1, hits give low values 0.983 | locus YBL061C, strain skt5, hits give low values 0.992 | locus YBR009C, strain hhf1, hits give low values 0.994 | locus YBR021W, strain FUR4, hits give low values 0.992 | locus YBR023C, strain chs3, hits give low values 1.03 | locus YBR171W, strain sec66, hits give low values 0.95 | locus YBR229C, strain ROT2, hits give low values 0.997 | locus YBR231C, strain swc5, hits give low values 0.956 | locus YBR279W, strain paf1, hits give low values 0.988 | locus YCL011C, strain gbp2, hits give low values 0.985 | locus YCL016C, strain dcc1, hits give low values 1.02 | locus YCL029C, strain bik1, hits give low values 1.02 | locus YCL061C, strain MRC1, hits give low values 1 | locus YCL069W, strain vba3, hits give low values 0.964 | locus YCR088W, strain abp1, hits give low values 0.968 | locus YDL005C, strain med2, hits give low values 0.966 | locus YDL035C, strain GPR1, hits give low values 0.984 | locus YDL040C, strain nat1, hits give low values 0.98 | locus YDL074C, strain BRE1, hits give low values 1.04 | locus YDL101C, strain DUN1, hits give low values 1.02 | locus YDL185W, strain tfp1, hits give low values 1.01 | locus YDL192W, strain arf1, hits give low values 1 | locus YDR001C, strain nth1, hits give low values 0.98 | locus YDR069C, strain doa4, hits give low values 0.97 | locus YDR101C, strain arx1, hits give low values 1.02 | locus YDR137W, strain rgp1, hits give low values 0.98 | locus YDR150W, strain NUM1, hits give low values 1.01 | locus YDR159W, strain sac3, hits give low values 0.915 | locus YDR162C, strain NBP2, hits give low values 1.01 | locus YDR195W, strain ref2 0.942 | locus YDR297W, strain sur2, hits give low values 0.99 | locus YDR318W, strain mcm21, hits give low values 1.01 | locus YDR334W, strain swr1, hits give low values 0.974 | locus YDR335W, strain msn5, hits give low values 0.973 | locus YDR388W, hits give low values 1.01 | locus YDR392W, strain spt3, hits give low values 0.997 | locus YDR502C, strain sam2, hits give low values 1.02 | locus YEL003W, strain gim4, hits give low values 0.976 | locus YEL037C, strain rad23, hits give low values 0.973 | locus YEL061C, strain CIN8 (second series), hits give low values 0.965 | locus YEL061C, strain CIN8, hits give low values 1.01 | locus YER015W, strain faa2, hits give low values 0.988 | locus YER016W, strain bim1, hits give low values 0.968 | locus YER110C, hits give low values 1.02 | locus YER111C, strain swi4, hits give low values 0.976 | locus YER155C, strain BEM2 (second series), hits give low values 0.993 | locus YER155C, strain BEM2, hits give low values 1.01 | locus YER167W, strain BCK2, hits give low values 1.01 | locus YFR010W, strain ubp6, hits give low values 0.972 | locus YGL078C, strain dbp3, hits give low values 1.01 | locus YGL086W, strain mad1, hits give low values 1.02 | locus YGL167C, strain pmr1, hits give low values 0.971 | locus YGL173C, strain kem1, hits give low values 0.959 | locus YGL227W, strain vid30, hits give low values 0.975 | locus YGL240W, strain doc1, hits give low values 0.962 | locus YGL248W, strain PDE1, hits give low values 1.01 | locus YGL253W, strain hxk2, hits give low values 0.949 | locus YGR078C, strain PAC10, hits give low values 1.03 | locus YGR135W, strain pre9, hits give low values 0.997 | locus YGR252W, strain gcn5, hits give low values 0.97 | locus YHR013C, strain ard1, hits give low values 0.997 | locus YHR027C, strain rpn1, hits give low values 0.985 | locus YHR030C, strain SLT2, hits give low values 1.01 | locus YHR079C, strain IRE1 (second series), hits give low values 1.01 | locus YHR079C, strain IRE1, hits give low values 1 | locus YHR094C, strain hxt1, hits give low values 1.02 | locus YHR129C, strain ARP1, hits give low values 1 | locus YHR142W, strain chs7, hits give low values 0.975 | locus YHR200W, strain rpn10, hits give low values 1.02 | locus YIL066C, strain RNR3, hits give low values 0.981 | locus YIL073C, strain SPO22, hits give low values 1.02 | locus YIL125W, strain kgd1, hits give low values 1.02 | locus YIR030C, strain dcg1, hits give low values 1.01 | locus YJL092W, strain hpr5, hits give low values 0.969 | locus YJL095W, strain BCK1 (second series), hits give low values 0.953 | locus YJL095W, strain BCK1, hits give low values 1.04 and 1.02 | locus YJL115W, strain asf1, hits give low values 0.992 | locus YJL129C, strain trk1, hits give low values 0.966 | locus YJL134W, strain LCB3, hits give low values 1.01 | locus YJL154C, strain vps35, hits give low values 0.976 | locus YJL164C, strain tpk1, hits give low values 1.01 | locus YJL166W, strain qcr8, hits give low values 0.974 | locus YJL168C, strain set2, hits give low values 1 | locus YJL187C, strain SWE1 (second series), hits give low values 1.03 | locus YJR043C, strain POL32, hits give low values 1.01 | locus YJR066W, strain TOR1, hits give low values 0.947 | locus YJR075W, strain HOC1, hits give low values 1.04

From PubChem BioAssay AID1159580 (chemical genetic matrix, 2015)
